RGS4 inh: Inhibitors of Regulator of G Protein Signaling (RGS) 4: qHTS; Regulator of G-protein signaling 4 (Homo sapiens), P49798; Transcreener GDP fluorescence polarization, RGS4-accelerated GTP hydrolysis; Potency, µM (highest dose often 114 µM), inactives show at the top dose activity change, negative = inhibition, hits mostly inhibitors; actives 0.039% (n = 390,000); AID 504845, 2011; also: % is scaled to controls: 0 for no effect and ±100 for the full control effect; nearly all actives have a fitted effect of over 75% in size
Target sequence (P49798 whole entry, looked up): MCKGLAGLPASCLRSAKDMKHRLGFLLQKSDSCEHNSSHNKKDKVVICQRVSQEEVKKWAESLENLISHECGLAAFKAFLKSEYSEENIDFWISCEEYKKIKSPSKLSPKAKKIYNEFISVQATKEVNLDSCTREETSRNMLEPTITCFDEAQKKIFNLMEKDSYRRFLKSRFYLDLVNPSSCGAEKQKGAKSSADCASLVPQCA
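MLSMR compounds (23 nl, pin-transferred) preincubated 10 min at room temperature with a 500nM (2x) first reagent, then RGS4 at 900nM (2x) plus Transcreener GDP mix added; fluorescence polarization (620/688 nm) read before and after 90 min at 30 °C.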
MCF10A rerep: A quantitative high throughput screen for small molecules that induce DNA re-replication in MCF 10a normal breast cells. MCF 10A DNA re-replication, Hoechst nuclear intensity, 48 h. Potency, µM (series often up to 46.1 µM), without a hit: top-dose activity, positive = re-replication, actives largely listed as activators. actives 2.9% (n = 350,000). AID 624296, 2012; also: % of control where 0% means no effect; nearly all actives have a fitted effect of over 50% in size
SW480 rereplic: A quantitative high throughput screen for small molecules that induce DNA re-replication in SW480 colon adenocarcinoma cells | SW480 DNA re-replication, Hoechst DNA content imaging, 48 h | Potency, µM (top dose mostly 46.1 µM), without a hit: at the top dose re-replication activation, most hits filed as activators | actives 1.8% (n = 340,000) | AID 624297, 2012; also: % of control where 0% means no effect; nearly all actives have a fitted effect of over 55% in size
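Per well, 250 cells were exposed to pinned compound for 48 hr. Nuclear DNA was visualised with Hoechst (40 min, 37 C) and total object intensity recorded by fluorescence scanning.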
KB-3-1 tox: qHTS assay for MDR1-selective chemotherapeutics: Primary screen using the parental adenocarcinoma cell KB-3-1; KB-3-1 viability, CellTiter-Glo ATP luminescence, 72 h; Potency, µM (doses to about 46.1 µM), actives largely listed as cytotoxic; actives 1.4% (n = 400,000); also: % is scaled to controls: 0 for no effect and ±100 for the full control effect; nearly all actives have a fitted effect of over 60% in size
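Cytotoxicity measured as CellTiter-Glo luminescence after 72 h at 37 C. Compound titrations were pinned onto drug-naive KB-3-1 parental adenocarcinoma cells grown in DMEM with 10% FBS, and normalized data fitted to concentration-response curves.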
TSG101-PTAP inh: qHTS Assay for Iinhibitors of HIV-1 Budding by Blocking the Interaction of PTAP/TSG101; Fluorescence polarization, FITC-PTAP peptide / Tsg101 binding; Potency, µM (doses to about 115 µM), without a hit: at the highest dose activity change, negative = inhibition, hits mostly inhibitors; 340,000 tested, under 10 active; AID 493005, 2010; active = well fitted inhibition curve with a large enough effect in the main read-out, with a control signal flat, not every such curve was filed as active; inconclusive = small, poorly fitted or top-dose-only effect, or effect the other way, or a change in a side signal; inactive = no such curve, though single readings can be large or run the other way; also: % of control where 0% means no effect
Target sequence (Q99816 whole entry, looked up): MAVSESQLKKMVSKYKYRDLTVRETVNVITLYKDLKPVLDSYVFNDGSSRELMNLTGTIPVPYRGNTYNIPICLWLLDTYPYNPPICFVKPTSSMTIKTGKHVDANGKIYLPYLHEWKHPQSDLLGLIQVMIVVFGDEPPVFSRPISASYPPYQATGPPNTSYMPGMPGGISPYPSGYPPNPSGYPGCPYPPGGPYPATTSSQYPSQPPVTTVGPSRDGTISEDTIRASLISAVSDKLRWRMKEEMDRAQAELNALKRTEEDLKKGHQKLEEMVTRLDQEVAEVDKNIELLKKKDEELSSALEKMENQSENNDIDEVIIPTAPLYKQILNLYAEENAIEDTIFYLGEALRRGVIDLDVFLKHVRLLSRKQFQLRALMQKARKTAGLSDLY
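Fluorescence anisotropy tracks displacement of a FITC-tagged PTAP peptide (50 nM) from the Tsg101 binding domain (10 uM), following a 20 min room-temperature incubation at pH 7.5.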
KB-V1 cytotox: qHTS assay for MDR1-selective chemotherapeutics: Primary screen using the drug-selected MDR subline cells KB-V1; KB-V1 MDR cells viability, CellTiter-Glo, 72 h; Potency, µM (doses to about 46.1 µM), hits mostly cytotoxic; actives 3.4% (n = 400,000); AID 1347076, 2019; also: % is scaled to controls: 0 for no effect and ±100 for the full control effect; nearly all actives have a fitted effect of over 60% in size
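Readout: CellTiter-Glo luminescence, 10 min after addition. Cells: KB-V1 MDR subline, 72 h at 37 degrees C with compound. Analysis: corrected, normalized data fitted to concentration-effect curves.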
* marks the source's active call; other numbers are inactive results; i = inactive; ? = inconclusive; . = no result given; ! = a repeat was not active; [ ] = another dose, or the depositor's remark. In the library only some 6.6% were active in any assay of this set; here they are far more common. Unless noted, calls follow the shape of the dose curve; as a rule, active = well fitted curve in the direction sought with a large enough effect; inconclusive = small, poorly fitted or top-dose-only effect, or another doubt; inactive = no such curve, though single readings can be large; an effect the other way counts as inactive or inconclusive. Potency is read from the fitted curve at half-maximal effect.

SMILES | RGS4 inh | MCF10A rerep | SW480 rereplic | KB-3-1 tox | TSG101-PTAP inh | KB-V1 cytotox
CCC(=O)Nc1cccc(C(=O)/C=C/c2ccccc2)c1 | -52.6% | 8.2µM* | ? | ? | -2.1% | i
Nc1ccc2nc(-c3ccc(Cl)cc3)[nH]c2c1 | ? | ? | 1.7% | 18.4µM* | 3.6% | i
O=[N+]([O-])c1ccc(N2CCCC2)cc1NC1CC1 | -51.9% | ? | 9.2% | i | -3.4% | 20.6µM*
CCOc1ccc2nc(N/C(N)=N/C(=S)Nc3cccc(C)c3)nc(C)c2c1 | 27.8% | -2.4% | -6.7% | i | -4.7% | 23.1µM*
COc1ccccc1CCn1cnc2c3cc(C)ccc3n(C)c2c1=O | 4.1% | 9.8% | 15.9% | i | 0.3% | ?
CCCCCCCC(=O)NNC(=O)c1c(O)c2ccccc2n(CC)c1=O | 3.5% | ? | ? | ? | -0.3% | 18.4µM*
O=C(Nc1cccc2ncccc12)c1cc([N+](=O)[O-])ccc1Cl | -6.2%[56.9 µM] | ? | ? | 18.4µM* | -0.2% | ?
Cc1ccc(S(=O)(=O)Nc2ccc(-c3ccc(N4CCCCCC4)nn3)cc2)c(C)c1 | 4.0% | . | . | i | . | ?
O=C(CC1S/C(=N/N=C/c2cccnc2)NC1=O)Nc1ccccc1 (stereo unspecified) | -17.9% | 17.2% | -1.4% | i | -1.2% | i
Cc1cccn2c(=O)c3cc(C(=O)NC4CCCC4)c(=N)n(Cc4ccc(F)cc4)c3nc12 | -9.6%[56.9 µM] | 2.31µM* | 4.61µM* | i | -6.9% | i
CC(C)C(=O)N1CCN(c2ccc(NC(=O)c3cccs3)cc2Cl)CC1 | 6.7% | 3.7% | -27.3% | i | 0.0% | i
Cc1ccc2ncnc(NCc3ccco3)c2c1 | ? | . | . | ? | . | i
CCOC(=O)N1CCN(C(=O)/C(=C/c2cccc3ccccc23)NC(=O)c2ccc(OC)c(OC)c2)CC1 | 1.7% | 8.1% | -1.6% | i | -1.5% | 4.61µM*
CCOC(=O)N=Nc1c2ccccc2c2nc3no[nH]c3nc12 | 19.5% | ? | ? | 1.46µM* | 0.5% | 2.91µM*
COc1cc(C(=O)N2CCN(c3cccc(C(F)(F)F)c3)CC2)ccc1OCC(=O)N1CCOCC1 | -3.1% | 0.3% | -3.6% | i | -6.3% | 18.4µM*
Cc1ccc(NC(=O)N2CCN(C(=O)c3nsc4ccccc34)CC2)cc1C | 17.0% | . | . | i | . | i
C[C@@]12C(=O)OC(=O)[C@]1(C)C1CCC2O1 | 8.5% | -2.8% | ? | ? | -0.7% | 5.8µM*
NC(=O)c1nc(-c2ccc(F)c(F)c2)nc2c1[nH]c(=O)n2-c1cccc(Cl)c1 | -1.0% | . | . | . | . | .
COc1ccc(-c2nnc(SCC(=O)c3ccc(NC(C)=O)cc3)o2)cc1OC | -8.8% | . | . | . | . | .
COc1cccc(CN(C)C(=O)c2cccc(NC(=O)CC3SC(N4CCCCC4)=NC3=O)c2)c1OC (stereo unspecified) | -2.1% | -2.6% | -29.1% | i | -4.3% | i
CCOc1ccc(NC(=O)CN2C(=O)C(c3ccccc3)=NC23CCC(C)CC3)cc1 (stereo unspecified) | 10.7% | . | . | . | . | .
Cc1ccc(-c2nc(CCN3C(=O)c4ccccc4C3=O)cs2)cc1 | -14.3% | ? | 3.4% | i | -6.1% | 13µM*
Cn1ccc(NC(=O)c2ccc(Cl)cc2)n1 | 12.8% | -3.9% | 20.1% | i | 0.6% | i
CCCn1c(=O)c(C(=O)NCCc2ccc(OC)c(OC)c2)c(O)c2ccccc21 | 25.8% | 1.03µM* | -4.0% | i | 1.5% | i
N=c1ccn(CC(=O)c2ccc(-c3ccccc3)cc2)cc1 | -13.5% | 7.5% | -6.2% | 5.17µM* | 0.0% | i
SMILES | RGS4 inh | MCF10A rerep | SW480 rereplic | KB-3-1 tox | TSG101-PTAP inh | KB-V1 cytotox
CCCCN(CC)CCCn1cnc2c([nH]c3ccc(Cl)cc32)c1=O | 0.1% | . | . | i | . | i
CC(C)c1ccc(/C=C/C2=NNC(=O)CC2)cc1 | ? | ? | ? | 0.731µM* | -0.6% | 0.184µM*
O=S(=O)(c1ccc(N2CCOCC2)c(Cl)c1)N1CCOCC1 | -5.6% | ? | 4.5% | i | 2.4% | i
O=C(Cn1cnc2c(nnn2Cc2ccc(F)cc2)c1=O)Nc1cccc(F)c1 | -9.7% | -11.4% | -2.6% | i | 4.6% | i
CCOC(=O)CC(NC(=O)c1ccco1)c1ccc(OC)cc1 (stereo unspecified) | -4.2% | 0.0% | 4.1% | i | -0.4% | 23.1µM*
Cc1ccc(NC(=O)COc2ccccc2)c(NC(=O)c2ccccc2C)c1 | -17.2% | 3.5% | ? | i | -1.9% | 5.8µM*
Cn1c(-c2ccccc2)cnc1SCC(=O)N1CCCc2ccccc21 | 4.2% | 19.6% | -3.4% | i | -0.9% | 5.8µM*
Cc1cc(N2CCN(S(=O)(=O)c3ccc(Cl)c(Cl)c3)CC2)c2ccccc2n1 | 14.7% | ? | 7.3% | 20.6µM* | -2.9% | ?
Cc1cc(NC(=O)c2sccc2C)n(-c2nc3ccccc3[nH]2)n1 | ? | ? | 10.6% | ? | -0.2% | ?
Cc1c(OCC(=O)NC2CC(C)(C)NC(C)(C)C2)ccc2c1oc(=O)c1ccccc12 | -5.0% | 2.4% | 13µM* | i | -1.0% | i
COc1cc(/C=N/Nc2nc3c(c(=O)n(C)c(=O)n3C)n2Cc2ccccc2)ccc1OC(=O)c1ccco1 | -4.2% | ? | ? | ? | -2.1% | 9.2µM*
CCOc1ccccc1CNS(=O)(=O)c1ccc(-c2cnc(C3CC3)o2)cc1 | -13.4% | 1.3µM* | ? | 1.16µM* | 1.7% | 1.46µM*!
Cc1cc(Cl)ccc1NC(=S)NCc1ccco1 | -16.5% | 0.0% | -4.2% | i | -2.4% | 20.6µM*
NC(N)=Nc1ccc(/C=C2\C=Cc3ccccc32)cc1 | . | . | . | i | . | i
Cc1ccc(-c2noc(CNC(=O)c3ccc(Br)o3)n2)cc1 | 9.0% | . | . | . | . | .
